Screening results as filed in PubChem BioAssay.
BAZ2B block – blocks human BAZ2B; AlphaScreen BAZ2B-H3K14Ac peptide displacement; 4.4% of 360,000 active; Q9UIF8; Potency, µM (highest dose often 114 µM), usual class: inhibitors; AID 504333; also: nearly all actives have a fitted effect of over 60% in size
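BAZ2B (50 nM) with biotin-H3(5-23)K14Ac peptide (50 nM) in PBS pH 7.4, 0.01% Tween-20, preformed 30 min, then compound 30 min at room temperature; top concentration 110uM. AlphaScreen streptavidin donor/nickel chelate acceptor beads (10 ug/mL final), 20 min dark, signal read.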
G9a inh – inhibitors of human histone lysine methyltransferase G9a. Q96KQ7. Potency, µM (doses to about 102 µM), hits mostly inhibitors. AID 504332. 8.8% of 350,000 active. G9a H3K9 monomethylation, AlphaScreen, 2 h; also: nearly all actives have a fitted effect of over 75% in size
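G9a (20 nM) was preincubated 15 min with compound, then reacted 2 h at room temperature with 500 nM biotin-H3K9 peptide and 20 µM SAM. Monomethyl-H3K9 detected by AlphaScreen using anti-H3K9me1 antibody.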
L3MBTL1 block – blocks human L3MBTL1. Q9Y468. AlphaScreen L3MBTL1–H3K9me1 peptide binding. Potency, µM (series often up to 57.1 µM), usual class: inhibitors. 0.66% of 230,000 active. AID 485360; also: nearly all actives have a fitted effect of over 60% in size
Target sequence (Q9Y468 whole entry, looked up): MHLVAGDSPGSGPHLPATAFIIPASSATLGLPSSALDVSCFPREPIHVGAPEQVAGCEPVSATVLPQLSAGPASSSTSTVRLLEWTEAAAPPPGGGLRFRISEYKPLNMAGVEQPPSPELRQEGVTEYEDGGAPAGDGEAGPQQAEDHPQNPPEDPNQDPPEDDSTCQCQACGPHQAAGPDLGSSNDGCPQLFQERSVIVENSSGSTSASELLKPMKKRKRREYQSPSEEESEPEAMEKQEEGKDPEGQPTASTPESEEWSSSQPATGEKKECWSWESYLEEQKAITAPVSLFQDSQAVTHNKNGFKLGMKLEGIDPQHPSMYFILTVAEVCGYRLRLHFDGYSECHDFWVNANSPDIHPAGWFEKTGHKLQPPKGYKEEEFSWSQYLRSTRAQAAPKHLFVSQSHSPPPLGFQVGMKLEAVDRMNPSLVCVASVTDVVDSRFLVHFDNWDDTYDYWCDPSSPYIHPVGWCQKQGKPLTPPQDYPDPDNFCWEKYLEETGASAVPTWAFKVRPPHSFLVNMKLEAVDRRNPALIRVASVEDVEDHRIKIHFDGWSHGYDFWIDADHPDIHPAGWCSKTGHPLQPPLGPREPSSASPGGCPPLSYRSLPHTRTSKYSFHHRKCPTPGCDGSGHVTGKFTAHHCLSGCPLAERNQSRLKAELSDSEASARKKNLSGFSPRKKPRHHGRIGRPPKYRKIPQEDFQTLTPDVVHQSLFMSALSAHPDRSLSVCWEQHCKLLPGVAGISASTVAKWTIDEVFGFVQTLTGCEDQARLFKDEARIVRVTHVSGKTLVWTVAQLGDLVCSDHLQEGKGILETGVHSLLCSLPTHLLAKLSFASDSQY
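AlphaScreen assay: L3MBTL1 (50 nM final) was preincubated 30 min at room temperature with biotinylated H3(1-15)K9me1 peptide (75 nM final), then 30 min with library compounds; streptavidin donor and nickel chelate acceptor beads (10 ug/mL final) added, 30 min dark.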
HP1b binding inh – HP1-beta chromodomain-methylated histone interaction inhibition | P83916 | AlphaScreen HP1-beta / biotin-H3K9me3 peptide binding | Potency, µM (top dose mostly 114 µM), most hits filed as inhibitors | 0.56% of 390,000 active | AID 540317; also: nearly all actives have a fitted effect of over 70% in size
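Compound inhibition of the preformed complex between 50 nM HP1-beta and 50 nM biotinylated H3K9me3 peptide was read by AlphaScreen. Buffer was PBS pH 7.4 with 0.01% Tween-20. Incubations ran 30 min at room temperature, with 10 ug/mL donor/acceptor beads.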
JMJD2A Tudor – inhibitors of human JMJD2A Tudor domain; O75164; AlphaScreen JMJD2A-Tudor / H3K4me3 peptide binding; Potency, µM (doses to about 114 µM), usual class: inhibitors; 4.4% of 390,000 active; AID 504339; also: nearly all actives have a fitted effect of over 50% in size
Numbers stand for hits; . = inactive; ? = inconclusive; / = no result shown; ! = a repeat was not active; [ ] = another dose, or the depositor's remark. In the library only some 11% were active in any assay of this set; here they are far more common. Calls follow the shape of the dose curve; as a rule, active = well fitted inhibition curve with a large enough effect; inconclusive = small, poorly fitted or top-dose-only effect; inactive = no such curve, though single readings can be large or run the other way.

SMILES	BAZ2B block	G9a inh	L3MBTL1 block	HP1b binding inh	JMJD2A Tudor
Cc1ccc(C2C(C(=O)c3ccco3)=C(O)C(=O)N2c2ncccn2)cc1 (stereo unspecified)	.	.	.	.	.
Nc1ccc(C(=O)N2CCN(S(=O)(=O)c3ccc(Br)cc3)CC2)cc1[N+](=O)[O-]	.	45µM	.	.	?
CCCCN(C)c1nnc(NC(=O)Nc2cccc(C(C)=O)c2)s1	.	.	/	.	.
C/C=C/C(=O)[C@@H](C)[C@@H](/C=C/C[Si](C)(C)C)C(C)C	/	/	/	.	.
O=C(Nc1cccc(Br)c1)c1ccc2nc(N3C(=O)CCC3=O)sc2c1	.	?	.	.	.
Cc1cccnc1NC(=S)NC(=O)/C=C/c1ccccc1	79µM	?	.	.	.
O=[N+]([O-])c1ccc(Cl)c(S(=O)(=O)Nc2ccc(-c3ccc(N4CCCC4)nn3)cc2)c1	.	50µM	.	.	.
CC(C)(C)C(=O)OCCn1c(=O)c2cc3c(=O)n(CCOC(=O)C(C)(C)C)c(=O)c3cc2c1=O	.	.	.	.	.
O=C(NCC1CCCO1)c1cc2ccccc2o1 (stereo unspecified)	.	.	/	.	.
CC1=NN(c2ccccc2)C(=O)C1N=Nc1ccc(N)cc1 (stereo unspecified)	12.6µM	?	25.1µM	?	?
O=C(NCCc1ccc(Cl)cc1)c1ccc2c(c1)N(Cc1cccc(Cl)c1)C(=O)c1ccccc1S2(=O)=O	.	.	/	.	.
O=C(Cc1ccc(-n2c(=S)[nH]c3ccccc3c2=O)cc1)N1CCC(N2CCCCC2)CC1	?	50.1µM	/	.	.
O=C(NC(=S)Nc1ccc(S(=O)(=O)Nc2nccs2)cc1)c1ccccc1	.	?	.	.	.
O=c1c(N=Nc2ccc(O)cc2)c(-c2ccccc2)[nH]n1-c1ccc([N+](=O)[O-])cc1	.	7.1µM	.	.	?
Cc1nn(-c2ccccc2)c(N)c1Sc1cccc([N+](=O)[O-])c1	?	?	.	.	56µM
COc1ccc(C2C(C(C)=O)=C(O)C(=O)N2c2nccs2)cc1OC (stereo unspecified)	.	?	.	.	?
CC(C)(C)OC(=O)N[C@@H](Cc1ccccc1)c1nnc(SCC(N)=O)o1	.	?	.	.	.
CCOc1ccc(-c2cnc(NCc3ccc(OC)cc3OC)n2C)cc1	?	15.8µM	/	?	28.2µM
Cc1ccc(NC(=O)Cn2c(=O)n(CCCCC(=O)NCc3ccccc3Cl)c(=O)c3ccccc32)cc1C	.	.	/	.	.
CCOC(=O)N1CCN(Cc2c(O)ccc3ccccc23)CC1	.	?	.	?	?
COc1ccc(C(=O)CC(=O)c2ccccc2O)cc1	.	.[0.501 µM]	.[2.29 µM]	.	.
N#Cc1cccc(NC(=O)Nc2cccs2)c1	.	79µM	.	.	.
OCc1ccccc1O	/	.[2.33 µM]	/	/	/
C(=C\c1ccco1)/C=N/n1cnnc1	.	40µM	?	.	.
CCOc1ccccc1CNC(=O)c1ccc2c(c1)sc1nc(-c3cccc(OC)c3)cn12	.	?	/	.	.
SMILES	BAZ2B block	G9a inh	L3MBTL1 block	HP1b binding inh	JMJD2A Tudor
COc1cccc(CC(=O)OCC(=O)NCCc2ccc(F)cc2)c1	.	.[12.7 µM]	.	.	.
N#CCCCSc1ncccc1-c1nc2ccccc2[nH]1	.	15.8µM	.	.	.
COCc1cc(=O)[nH]c(/N=C(\N)Nc2cccc(Cl)c2)n1	.	18µM	.	.	.[11.4 µM]
O=C(OCCCOC(=O)c1ccc(O)cc1)c1ccc(O)cc1	.	.[0.501 µM]	/	.	.
O=C(Nc1cc(C(F)(F)F)ccc1Cl)C(NCc1ccccc1)c1ccccc1 (stereo unspecified)	.	.	.	.	.
Cc1ccc(C)c(NC(=O)CN2CCSc3ccc(S(=O)(=O)N4CCCC4)cc32)c1	.	?	/	.	.
c1ccc(CCN(Cc2ccccc2)C2CCN(C3CCCC3)CC2)cc1	50.1µM	50.1µM	/	?	2.24µM
COc1cc(C2C(C#N)=C(N)Oc3cc(C)oc(=O)c32)cc2c1OCO2 (stereo unspecified)	56µM	?	/	.	.
COc1ccc(S(=O)(=O)NCCN2CCOCC2)cc1[N+](=O)[O-]	.	50µM	/	.	.
COc1ccc(NC(=O)C(c2cc3c(cc2[N+](=O)[O-])OCO3)N(C)Cc2ccccc2)cc1 (stereo unspecified)	?	79.4µM	.	?	?
CNC(C)C(=O)NC(C(=O)N1CCCC1C(=O)NNc1ccccc1)C(C)C (stereo unspecified)	?	.[2.33 µM]	.	.	?
CCOC(=O)N1CCN(Cc2ccc3ccccc3c2)CC1	?	/	.	?	25µM
O=C(NC(=S)Nc1ccc(S(=O)(=O)Nc2ncccn2)cc1)c1ccc(Br)cc1	.	50µM	.	?	.
C[C@@H]1NC(=O)c2cc([N+](=O)[O-])cc(I)c2OCC[C@@H](C(N)=O)NC(=O)[C@H](CCCCN)NC1=O	.	45µM	.	.	.
